Bioassay records (PubChem)
DRD3 agonist: activates the human D3 dopamine receptor. D3R DiscoveRx beta-arrestin cells, luminescence, 90 min. max activation, %. actives 0.58% (n = 410,000); in the data active = max activation above about 30%; note: 0% is about no effect
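Agonist mode: compounds and dopamine controls were applied to plated cells for 90 min at 37 degrees C after an overnight attachment at 1500 cells/well. Luminescent read-out followed 30 - 60 minutes at room temperature with DiscoveRx detection reagent.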
TRPML1 agonist: activates the human TRPML1 channel. actives 0.12% (n = 410,000). activation, % (concentration not given with the values). TRPML1-expressing cells, Ca2+ dye fluorescence, FDSS; in the data active = activation above about 50%; note: 0% is about no effect
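Kinetic FDSS Ca2+ read in Tet-induced TRPML1-DL cells (ABD Ca8 dye plus quencher, 45-90 min RT loading): baseline, then compound, then 110 s agonist window; EC80 agonist 54-4 at 4uM final added afterwards for a 110 s antagonist window.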
TRPML1 inh: human mucolipin-1 channel inhibition | Q9GZU1 | TRPML1-inducible cells, Ca2+ dye fluorescence, FDSS; stronger effect = lower value; inhibition of EC80 agonist-evoked calcium signal | activity change, negative = inhibition, % (concentration not given with the values) | actives 0.02% (n = 390,000); in the data active = activity change below about -50%;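 note: stimulus is agonist 54-4 at its EC80 concentration; % is set by controls: 0 for no effect and ±100 for the full control effect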
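TRPML1-DL cells, Tet-induced overnight (~16 h, 37 °C) at 1,500 cells/well, were loaded with Ca8 no-wash dye plus quencher for 45-90 min at room temperature. Compounds were pinned during FDSS kinetic reading; agonist 54-4 at EC80 (4 uM final) then added.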
DRD3 antagonist: blocks the human D3 dopamine receptor; AID 652054; P35462; actives 2.5% (n = 360,000); D3R cells, DiscoveRx beta-arrestin luminescence, antagonist mode; stronger effect = lower value; max response, negative = inhibition, %; in the data active = max response below about -50%; note: % is set by controls: 0 for no effect and ±100 for the full control effect
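Cells plated overnight at 1500 cells/well, then exposed to library compounds with dopamine controls for 90 minutes at 37 degrees C. DiscoveRx reagent added for 30–60 minutes at room temperature; luminescence read, quantitative HTS format.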
* hit, by the source's call. Shown are actives, neighbours in structure and some others; about 2.9% of the full set was active somewhere.

`COc1ccc(-n2nnnc2S(=O)(=O)CC(=O)N2CCCCC2)cc1` gave DRD3 agonist -9, TRPML1 agonist 2, TRPML1 inh 5 and DRD3 antagonist -98*.
For COc1ccc(C(=O)N2CCC(N3CCN(c4ccccc4)CC3)CC2)cc1 the results were DRD3 agonist 1, TRPML1 agonist 1, TRPML1 inh -12 and DRD3 antagonist -19.
O=C(Nc1ccccn1)c1ccc2c(c1)S(=O)(=O)c1ccccc1C2=O was read as DRD3 agonist -6, TRPML1 agonist 0, TRPML1 inh 30 and DRD3 antagonist 8.
For COc1ccc2[nH]c(=O)c(CN(Cc3ccco3)C(=O)c3ccccc3)cc2c1 the results were DRD3 agonist -8, TRPML1 agonist 1, TRPML1 inh -29 and DRD3 antagonist -88*.
For Cc1cc(F)ccc1-c1cc(C(=O)Nc2ccccc2)[nH]n1 the results were DRD3 agonist -12, TRPML1 agonist 0 and DRD3 antagonist -85*.
`Cc1ccc(OCCC(=O)Nc2ccc3c(c2)OCCCO3)cc1` gave DRD3 agonist -2, TRPML1 agonist 1, TRPML1 inh -4 and DRD3 antagonist 3.
`CCc1ccc(NC(=O)C2(c3ccccc3)CC2(Cl)Cl)cc1` (stereo not given) gave DRD3 agonist -2, TRPML1 agonist 54*, TRPML1 inh -12 and DRD3 antagonist -30.
Screening COC(C[C@H]1O[C@H]1[C@H](O)[C@H](C)OCc1ccccc1)OC returned DRD3 agonist 37*, TRPML1 agonist 0, TRPML1 inh -2 and DRD3 antagonist 12.
Screening CCn1cc(C(=O)N[C@H](C(=O)NCCO)C(C)C)c(=O)c2cc3c(cc21)OCO3 returned DRD3 agonist 51*, TRPML1 agonist 1, TRPML1 inh 0 and DRD3 antagonist -15.
Screening Cc1ccc(OCCCCN2CCC(C)CC2)c(Br)c1 returned DRD3 agonist -25, TRPML1 agonist -1, TRPML1 inh 7 and DRD3 antagonist -96*.
For Cc1coc2cc3oc(=O)c(CC(=O)NCc4ccccc4)c(C)c3cc12 the results were DRD3 agonist 1, TRPML1 agonist -1 and TRPML1 inh 32.
`CCCCN(C)Cc1c(C)[nH]c2ccccc2c1=O` gave DRD3 agonist -4, TRPML1 agonist 1, TRPML1 inh -12 and DRD3 antagonist 0.
`C=C1[C@@H](O)[C@@H]2O[C@]3(CC[C@H](/C=C/[C@@H](C)[C@@H]4CC(C)=CC5(O[C@H](C[C@@](C)(O)C(=O)OC)CC[C@H]5O)O4)O3)CC[C@H]2O[C@@H]1[C@@H](O)C[C@H](C)[C@H]1OC2(CCCCO2)CC[C@H]1C` (stereo not given in full) gave DRD3 agonist -4, TRPML1 agonist 1, TRPML1 inh 3 and DRD3 antagonist -17.
For O=[N+]([O-])c1cc2oc3c(c2c(C=NCc2ccccc2)c1O)CCCC3 the results were DRD3 agonist 13, TRPML1 agonist 0, TRPML1 inh 5 and DRD3 antagonist -85*.
CCOC(=O)c1sc2ccccc2c1S(=O)(=O)NCc1ccccc1OC was read as DRD3 agonist -2, TRPML1 agonist 3 and TRPML1 inh 36.
Screening CCC(C)[C@H]1O[C@]2(C=C[C@@H]1C)C[C@@H]1C[C@@H](C/C=C(\C)[C@@H](O[C@H]3C[C@H](OC)[C@@H](O[C@H]4C[C@H](OC)[C@H](NC(C)=O)[C@H](C)O4)[C@H](C)O3)[C@@H](C)/C=C/C=C3\CO[C@@H]4[C@H](O)C(C)=C[C@@H](C(=O)O1)[C@]34O)O2 (stereo not given in full) returned DRD3 agonist 13.
Screening Cc1ccc(S(=O)(=O)NCC(=O)N(CC(=O)NCC2CCCO2)C2CCCC2)cc1 (stereo not given) returned DRD3 agonist 3, TRPML1 agonist -1, TRPML1 inh 7 and DRD3 antagonist -1.
`CCCCC/C=C/C1=CC(=O)C[C@H](c2ccc3c(c2)OCO3)C1` gave DRD3 agonist 51*, TRPML1 agonist 2, TRPML1 inh -8 and DRD3 antagonist -1.
`O=[N+]([O-])c1cc(Cc2ccccc2)cc(C=Nc2ccc(N3CCOCC3)cc2)c1O` gave DRD3 agonist -5, TRPML1 agonist 1, TRPML1 inh -3 and DRD3 antagonist -67*.
O=S(=O)(C/C(=C/CO)S(=O)(=O)c1ccccc1)c1ccccc1 was read as DRD3 agonist -34, TRPML1 agonist 1, TRPML1 inh 4 and DRD3 antagonist -59*.
For Cc1c(/C=N\NC(=O)C2COc3ccc(C(C)(C)C)cc3O2)c2ccccc2n1C (stereo not given) the results were DRD3 agonist 58*, TRPML1 agonist 1, TRPML1 inh 17 and DRD3 antagonist 19.
Screening COc1ccc(CC(=O)OCC(=O)NCc2ccc(Cl)cc2)cc1 returned DRD3 agonist -4, TRPML1 agonist 1, TRPML1 inh -2 and DRD3 antagonist -16.
Screening CC1CC(C)CN(CCCCOc2ccc([N+](=O)[O-])cc2)C1 (stereo not given) returned DRD3 agonist -12, TRPML1 agonist 0, TRPML1 inh 24 and DRD3 antagonist -82*.
